Test results from PubChem BioAssay (NCI).
This is part of a sample that, as a whole, favours compounds with a hit. Of some 83,000 tested, about 20% had one in any assay.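 Single-concentration screen, 48 h exposure, 96-well plates. Endpoint: percent growth. Below 10 = active.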

Key:
Assay in all cases: NCI-60 one-dose screen, 48 h (100 = growth as untreated, 0 = no growth, -100 = all killed)
Settings in all cases: 10 µM unless noted
[1] = test system: SK-MEL-2 melanoma
[2] = test system: EKVX NSCLC
[3] = test system: SN12C renal
[4] = test system: UO-31 renal
[5] = test system: TK-10 renal
[6] = test system: ACHN renal
[7] = test system: CAKI-1 renal
[8] = test system: A498 renal
[9] = test system: MOLT-4 leukemia
[10] = test system: SR leukemia
[11] = test system: RPMI-8226 leukemia
[12] = test system: OVCAR-8 ovarian
[13] = test system: OVCAR-5 ovarian
[14] = test system: OVCAR-4 ovarian
[15] = test system: SK-OV-3 ovarian
[16] = test system: IGROV1 ovarian
[17] = test system: OVCAR-3 ovarian
[18] = test system: HS 578T breast
[19] = test system: NCI/ADR-RES ovarian

Measured: growth

C=CCn1c(C)nc2cc(Nc3nc(Cl)nc4ccccc34)ccc21
inactive: [1] 99.5% | [2] 93.7% | [3] 97.3% | [4] 93.8% | [5] 114% | [6] 103% | [7] 87.2% | [8] 55.4% | [9] 78.7% | [10] 94.7% | [11] 75.2% | [12] 93.8% | [13] 99.8% | [14] 91.2% | [15] 122% | [16] 116% | [17] 102% | [18] 92.7% | [19] 90.3%

COc1cc(/C=C/C(=O)c2c(C)nc3ccccc3c2C)ccc1OCCCN1CCN(C(=O)c2ccco2)CC1
inactive: [1] 59.3% | [2] 81.7% | [3] 92.5% | [4] 66.7% | [5] 110% | [6] 80.6% | [7] 74.8% | [8] 59.4% | [9] 60.6% | [10] 64.8% | [11] 31.4% | [12] 73.5% | [13] 95.5% | [14] 25.2% | [15] 107% | [16] 76.6% | [17] 97.9% | [18] 82.1% | [19] 55.6%

N#Cc1c(-c2cccc(Cl)c2)cc(-c2cccc(Cl)c2)[nH]c1=O
inactive: [1] 67% | [2] 89% | [3] 82.8% | [4] 74% | [5] 96.7% | [6] 93.4% | [7] 63.6% | [8] 47% | [9] 54.1% | [10] 29.6% | [11] 57.2% | [12] 87.3% | [13] 101% | [14] 68.4% | [15] 82.6% | [16] 70.8% | [17] 64.1% | [18] 56.8% | [19] 64.6%

COc1ccc(-c2nc(SC(C)C)nc(NNC(N)=S)c2C#N)cc1
inactive: [1] 48.7% | [2] 65.7% | [3] 55.1% | [4] 64.3% | [5] 72.9% | [6] 72.1% | [7] 42.3% | [8] 50.2% | [9] 32.1% | [10] 24.4% | [11] 32.7% | [12] 71.2% | [13] 66% | [14] 86.3% | [15] 73% | [16] 52.6% | [17] 18.2% | [18] 54.9% | [19] 19.6%

Cc1ccc(-c2c(-c3ccccc3)c(=O)oc3ccc(C)cc23)cc1
inactive: [1] 134% | [2] 96.9% | [3] 91.9% | [4] 79.9% | [5] 118% | [6] 90.6% | [7] 81.1% | [8] 97.9% | [9] 76.3% | [10] 71.1% | [11] 87.7% | [12] 93.9% | [13] 113% | [14] 98.5% | [15] 101% | [16] 145% | [17] 117% | [18] 99.6% | [19] 93.2%

N=c1sc(Cc2ccc(Cl)cc2)cn1CC(=O)c1ccc(F)cc1
inactive: [1] 97.1% | [2] 70.5% | [3] 87.5% | [4] 57.6% | [5] 66.9% | [6] 47.2% | [7] 44.6% | [8] 91.1% | [9] 71.3% | [10] 87.4% | [11] 74.1% | [12] 80% | [13] 71% | [14] 69% | [15] 107% | [16] 78.2% | [17] 92.6% | [18] 96.9% | [19] 73.9%

Cc1cccc(Cc2cnc(NC(=O)c3ccc4nnsc4c3)s2)c1
inactive: [1] 82.7% | [2] 87.4% | [3] 92.9% | [4] 78.5% | [5] 80.9% | [6] 70.3% | [7] 60.2% | [8] 106% | [9] 90.2% | [10] 95.2% | [11] 76.4% | [12] 96.5% | [13] 84.4% | [14] 98.3% | [15] 91.8% | [16] 97.9% | [17] 104% | [18] 109% | [19] 90%
